Screening results from PubChem.
POLB inh = DNA polymerase beta (human) inhibition; P06746; 1.3% of 340,000 active; Potency, µM (top dose mostly 114 µM), for the others: top-dose activity change, negative = inhibition, hits mostly inhibitors; Pol beta primer extension/strand displacement, fluorescence kinetic; AID 485314; further: on the % scale 0 is the no-effect control and ±100 the full control effect
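Preincubation: enzyme (10 nM) with compound, 15 min, RT. Reaction: substrate added to 50 nM final. Reads: 0 and 10 min. Analysis: normalized, Hill fit.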
Pol iota inh = blocks human DNA polymerase iota activity | Q9UNA4 | Pol iota fluorescent replication assay, 10 min | Potency, µM (top dose mostly 115 µM), for the others: at the top dose activity, negative = inhibition, usual class: inhibitors | 1% of 390,000 active | AID 588590
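Pol iota at 10 nM preincubated 15 min with compounds at room temperature; reaction started with fluorescent substrate, 50 nM final. Fluorescence read kinetically at 0 and 10 min; buffer-only wells as negative control.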
FEN1 inhibitor = blocks human flap endonuclease 1. 0.35% of 390,000 active. Recombinant FEN1 flap cleavage, fluorescence, 15 min. P39748. Potency, µM (titrated, usually from 114 µM), inactives show at the highest dose activity change, negative = inhibition, hits mostly inhibitors; further: on the % scale 0 is the no-effect control and ±100 the full control effect; nearly all actives have a fitted effect of over 65% in size
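Nuclease activity of 10 nM FEN1 was measured after 15 min of room-temperature exposure to titrated compounds, by adding 50 nM flap substrate and reading plates at 0 and 15 min.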
Pol kappa inh-1 = blocks human DNA polymerase kappa activity; purified Pol kappa, fluorescent DNA synthesis assay, 10 min; Potency, µM (highest dose often 107 µM), for inactives: at the highest dose activity, negative = inhibition, most hits filed as inhibitors; 0.53% of 400,000 active; Q9UBT6; further: on the % scale 0 is the no-effect control and ±100 the full control effect
Target sequence (Q9UBT6 whole entry, looked up): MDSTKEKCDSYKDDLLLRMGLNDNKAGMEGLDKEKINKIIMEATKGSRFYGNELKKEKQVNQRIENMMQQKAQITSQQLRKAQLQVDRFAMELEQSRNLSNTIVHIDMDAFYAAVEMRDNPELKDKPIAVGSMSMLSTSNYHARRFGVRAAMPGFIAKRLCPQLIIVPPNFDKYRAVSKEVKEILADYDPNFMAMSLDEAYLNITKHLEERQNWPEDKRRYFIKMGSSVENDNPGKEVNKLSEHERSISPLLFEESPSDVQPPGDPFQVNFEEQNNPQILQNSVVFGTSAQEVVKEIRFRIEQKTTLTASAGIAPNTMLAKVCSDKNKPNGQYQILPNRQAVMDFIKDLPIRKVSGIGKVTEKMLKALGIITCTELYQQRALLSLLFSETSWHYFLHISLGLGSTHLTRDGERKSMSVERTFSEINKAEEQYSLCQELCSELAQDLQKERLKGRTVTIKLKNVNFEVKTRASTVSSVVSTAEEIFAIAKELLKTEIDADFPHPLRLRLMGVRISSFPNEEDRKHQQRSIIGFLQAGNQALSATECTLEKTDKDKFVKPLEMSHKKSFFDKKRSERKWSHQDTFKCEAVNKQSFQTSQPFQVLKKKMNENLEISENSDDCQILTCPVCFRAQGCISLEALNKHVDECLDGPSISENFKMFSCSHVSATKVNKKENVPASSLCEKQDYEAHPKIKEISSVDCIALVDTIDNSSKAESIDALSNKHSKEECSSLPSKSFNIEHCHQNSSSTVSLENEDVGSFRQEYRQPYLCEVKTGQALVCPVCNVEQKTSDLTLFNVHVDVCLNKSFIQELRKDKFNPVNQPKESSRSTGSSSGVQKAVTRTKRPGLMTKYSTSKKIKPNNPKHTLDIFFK
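Here, compound and 10 nM enzyme are combined for 15 min at room temperature; adding 50 nM substrate (final) starts DNA synthesis, tracked by fluorescence at 0 and 10 min against buffer-only wells.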
WRN helicase inh-1 = WRN helicase (human) inhibition. Q14191. WRN helicase unwinding, fluorescent forked duplex, kinetic. Potency, µM (top dose mostly 114 µM), for inactives: top-dose activity change, negative = inhibition, hits mostly inhibitors. 0.46% of 360,000 active; further: on the % scale 0 is the no-effect control and ±100 the full control effect; nearly all actives have a fitted effect of over 55% in size
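Screening of the MLSMR collection measured strand separation of a quenched forked DNA duplex (100 nM) by 20 nM WRN with 2 mM ATP, all final. Compounds were preincubated with enzyme 15 min at room temperature.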
Pol eta inh-1 = blocks human DNA polymerase eta activity; recombinant Pol eta, fluorescent DNA replication assay; 1.2% of 390,000 active; Potency, µM (highest dose often 114 µM), for inactives: at the top dose activity change, negative = inhibition, hits mostly inhibitors; Q9Y253; further: on the % scale 0 is the no-effect control and ±100 the full control effect
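Pol eta (10 nM) was preincubated with compounds for 15 min at room temperature, after which fluorescent replication substrate (50 nM final) was added to start the reaction. Fluorescence was read kinetically at 0 and 10 min.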
PGK validate = TbPGK inhibition, hit validation; 79% of 500 active; shares compounds with Pol kappa inh-1; TbPGK coupled GAPDH assay, Kinase-Glo luminescence; AID 686980; Potency, µM (highest dose often 57.5 µM), for the others: top-dose activity change, negative = inhibition, most hits filed as inhibitors; further: on the % scale 0 is the no-effect control and ±100 the full control effect; nearly all actives have a fitted effect of over 65% in size
POLI cherry-pick = Inhibitors of human DNA polymerase iota, confirmation. shares compounds with Pol kappa inh-1. Pol iota primer extension, TAMRA/BHQ fluorescence. Potency, µM, usual class: inhibitors. 77% of 1,500 active. AID 720496
Pol kappa inh-2 = confirmation of human DNA polymerase kappa inhibitors; shares compounds with Pol eta inh-1; purified Pol-kappa, fluorescent strand-displacement substrate; Potency, µM, hits mostly inhibitors; 76% of 920 active; AID 720501
Pol eta inh-2 = Pol eta (human) inhibition, cherry-pick confirmation. shares compounds with Pol eta inh-1. Pol eta primer extension, TAMRA/BHQ fluorescence, 10 min. Potency, µM, actives largely listed as inhibitors. 64% of 2,600 active. AID 720502
WRN helicase inh-2 = confirmation of human WRN helicase inhibitors. WRN helicase DNA unwinding, fluorescence kinetic. AID 720497. Potency, µM (doses to about 57.1 µM), inactives show top-dose activity, negative = inhibition, usual class: inhibitors. 63% of 610 active. shares compounds with WRN helicase inh-1; further: nearly all actives have a fitted effect of over 65% in size
TO displacement = DNA binding via thiazole orange displacement; thiazole orange DNA binding displacement, fluorescence; shares compounds with WRN helicase inh-1; AID 720499; 10% of 610 active; Potency, µM (series often up to 57.1 µM), for inactives: at the highest dose activity change, negative = inhibition, actives largely listed as inhibitors;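 further: drop in dye fluorescence marks compound binding to DNA; on the % scale 0 is the no-effect control and ±100 the full control effect; nearly all actives have a fitted effect of over 60% in size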
BLM counter = blocks human BLM helicase in WRN counterscreen | shares compounds with WRN helicase inh-1 | Recombinant BLM helicase DNA unwinding, red fluorescence | Potency, µM (doses to about 57.1 µM), without a hit: at the top dose activity change, negative = inhibition, usual class: inhibitors | 60% of 610 active | AID 720503; further: nearly all actives have a fitted effect of over 60% in size
* marks the source's active call; other numbers are inactive results; ? = inconclusive; . = no result shown; ! = a repeat was not active; [ ] = dose if it differs, or a comment. In the library only some 2.4% were active in any assay of this set; here they are far more common. The call rests on the fitted dose curve; in most records, active means well fitted curve in the direction sought with a large enough effect; inconclusive means small, poorly fitted or top-dose-only effect, or another doubt; inactive means no such curve, though single readings can be large; an effect the other way counts as inactive or inconclusive. Potency means the concentration at half of the fitted maximal effect.

SMILES	POLB inh	Pol iota inh	FEN1 inhibitor	Pol kappa inh-1	WRN helicase inh-1	Pol eta inh-1	Pol eta inh-2	others
CCN(C(=O)C(C)N1C(=O)/C(=C/c2ccco2)SC1=S)C1CCS(=O)(=O)C1 (stereo unspecified)	11µM*	22µM*	?	28µM*	50µM*	16µM*	27*	POLI cherry-pick=42*
O=C1CC(c2ccco2)CC(O)=C1C=Nc1cc(Cl)ccc1O (stereo unspecified)	20µM*	?	-19%	?	?	35µM*	30*	POLI cherry-pick=42*;WRN helicase inh-2=22µM*;TO displacement=-20%;BLM counter=7.6µM*
COc1ccc(NC(=O)Cn2c(=O)n(-c3cccc(C)c3)c(=O)c3c2c2cc(C)ccc2n3C)cc1Cl	23%	0%	16%	-11%	.	-6%	.
CCOC(=O)c1cnc2ccc(OC(F)(F)F)cc2c1Nc1ccccc1C(=O)O	21%	1%	-6%	2%	.	-14%	.	PGK validate=-17%
O=C(N/N=C/c1ccc(-c2ccc(S(=O)(=O)Nc3ncccn3)cc2)o1)c1cc2ccccc2cc1O	13µM*	1.3µM*	16µM*	4.5µM*	8.9µM*	0.89µM*	4.8*	PGK validate=?;POLI cherry-pick=17*;Pol kappa inh-2=3.8*;WRN helicase inh-2=6.8µM*;TO displacement=?;BLM counter=15µM*
Cn1c(C(=O)NCc2ccc(F)cc2)cc2cc(S(=O)(=O)N3CCCCC3)ccc21	2%	-9%	-3%	1%[60.1 µM]	.	-14%	.
O=C(O)c1cc(-c2ccc(/C=C3\NC(=O)N(c4ccc(Cl)cc4)C3=O)o2)ccc1Cl	6.3µM*	10µM*	?	10µM*	35µM*	3.5µM*	5.4*	PGK validate=21µM*;POLI cherry-pick=21*;Pol kappa inh-2=17*;WRN helicase inh-2=6.8µM*;TO displacement=?;BLM counter=24µM*
CCOc1ccc(-n2c(SCC(=O)N3CCc4ccccc43)nc3c([nH]c4ccccc43)c2=O)cc1	56%	-4%	-4%	-4%[60.1 µM]	.	7%	.
O=C1NN(c2ccccc2)C(=O)/C1=C/c1ccc(-c2ccc(Cl)c(C(=O)O)c2)o1	13µM*	?	?	?	35µM*	7.1µM*	30*	POLI cherry-pick=42*;WRN helicase inh-2=19µM*;TO displacement=-18%;BLM counter=?
Cc1cccc(N2NC(=O)/C(=C/c3ccc(-c4ccc(Cl)c(C(=O)O)c4)o3)C2=O)c1	25µM*	3.5µM*	?	35µM*	40µM*	6.3µM*	17*	POLI cherry-pick=34*;WRN helicase inh-2=9.6µM*;TO displacement=?;BLM counter=9.6µM*
O=C1CSC(=S)N1Cc1cccnc1	-24%	?	-16%	-19%	-9%[57.1 µM]	?	?
CN(C)c1ccc(N/C=C/C(=O)c2ccco2)cc1	?	?	5%	-7%	-8%	-15%	.	PGK validate=10µM*
COC(=O)c1ccccc1NC(=O)CCS(=O)(=O)c1ccc(Br)cc1	2.5µM*	-99%	?	20µM*	25µM*	3.5µM*	27*	PGK validate=?;POLI cherry-pick=21*;Pol kappa inh-2=15*;WRN helicase inh-2=9.6µM*;TO displacement=-8%;BLM counter=2.4µM*
O=C(O)Cc1ccc(S(=O)(=O)N2CCCC2)s1	.	?	-5%	79µM*	-26%	7.1µM*	30*	POLI cherry-pick=47*;Pol kappa inh-2=12*
O=C(COC(=O)c1ccccc1Oc1ccccc1)Nc1ccc(Br)cc1	.	-10%	14%	6%	.	.	.
C=C(C)C(=O)Nc1cccc(C2=NOC3(C2)C[C@@H](C(N)=O)N(C(=O)CC(c2ccccc2)c2ccccc2)C3)c1 (stereo partly specified)	13µM*	?	-13%	35µM*	?	4µM*	30*	PGK validate=3.3µM*;POLI cherry-pick=75*
Cc1ccc(NC(=O)CN2C(=O)S/C(=C/c3ccc(-c4cc(C(=O)O)ccc4C)o3)C2=O)cc1C	7.1µM*	22µM*	35µM*	79µM*	22µM*	20µM*	.	PGK validate=7.3µM*;WRN helicase inh-2=7.6µM*;TO displacement=193%;BLM counter=5.4µM*
O=C(O)c1ccc(N/N=C/C=C/c2ccc([N+](=O)[O-])o2)cc1	3.2µM*	8.9µM*	?	79µM*	?	22µM*	27*	PGK validate=16µM*;POLI cherry-pick=38*;WRN helicase inh-2=19µM*;TO displacement=?;BLM counter=17µM*
CCCCNC(=O)Cn1c(=O)cc(C)c2c(C)nn(-c3cccc(Cl)c3C)c21	2%	19%	12%	0%	.	-2%	.
N#C/C(=C/c1cccn1-c1cccc(C(=O)O)c1)c1ccc(Cl)cc1	8.9µM*	20µM*	7%	?	-10%[11.6 µM]	50µM*	?	POLI cherry-pick=75*;Pol kappa inh-2=75*
CCCC[n+]1ccn(-c2nc3ccccc3nc2[N-]S(=O)(=O)c2ccc(Br)cc2)c1	-7%	36%	0%	3%	-1%	?	.
Cc1nc2ccc(C(=O)O)cc2c2c1CC(C)S2 (stereo unspecified)	22µM*	5µM*	?	32µM*	32µM*	2.5µM*	9.5*	POLI cherry-pick=19*;WRN helicase inh-2=19µM*;TO displacement=-18%;BLM counter=?
O=C(O)c1[nH]c2ccccc2c1C(c1cc(Cl)cc([N+](=O)[O-])c1O)c1c(C(=O)O)[nH]c2ccccc12	35µM*	18µM*	79µM*	50µM*	45µM*	20µM*	27*	POLI cherry-pick=75*;WRN helicase inh-2=22µM*;TO displacement=-11%;BLM counter=?
CC1=NN(c2ccc(F)cc2)C(=O)C1C(c1cccc(O)c1)c1c(C)[nH]n(-c2ccc(F)cc2)c1=O (stereo unspecified)	-3%	-91%	-29%	-1%	?	-15%	.	WRN helicase inh-2=-18%;TO displacement=-20%;BLM counter=-14%
CC(C)c1ccc(S(=O)(=O)Nc2ccc(O)c(Sc3ncn[nH]3)c2)cc1	-14%	3%	9%	-1%	2%	-24%	.
COc1ccc(-c2csc3nc(C(C)(C)C)oc(=O)c23)cc1OC	-27%	9%	1%	-9%	7%	-28%	.
COc1ccc(C(C[N+](=O)[O-])c2c(C)[nH]n(-c3ccccc3)c2=O)cc1 (stereo unspecified)	-2%	1.6µM*	?	-10%	?	-13%	.	POLI cherry-pick=67*
O=C(Nc1nccs1)c1ccc(Br)o1	-18%	30%	-10%	-1%[60.1 µM]	-11%	1%	.
